Test results as given in article PMC4552634, “A New Set of Chemical Starting Points with Plasmodium falciparum Transmission-Blocking Potential for Antimalarial Drug Discovery” (PLoS ONE, 2015).
Like-named read-outs stand apart in the source and are kept apart here. Screen size: about 13,000 compounds; about 3,200 (25%) showed an effect of 50% or more. The list shows a part of the results.

System: P. falciparum stage V gametocytes
Set-up: BacTiter-Glo ATP luminescence viability of purified stage V gametocytes in 384-well plates, per cent inhibition versus DMSO
Conditions: 48 h, 5 µM, inhibitor

| Compound | % Inhibition [%] | % Inhibition (% Inhibition) [%] |
| --- | --- | --- |
| O=C(CSc1nc2ccccc2c(=O)n1C1CC1)Nc1cc(C(F)(F)F)ccc1Cl [TCMDC-123578] | -84.13 | – |
| CCOC(=O)c1cc2c(CCN3C(=O)c4ccccc4C3=O)cn(C)c2cc1-c1ccncc1 [TCMDC-138099] | 108.6 | – |
| Nc1c2c(nc3ccc(NC(=O)CCCCCc4ccccc4)cc13)CCCC2 [TCMDC-139060] | -0.3465 | – |
| CCNc1cc(C(=O)N[C@@H](Cc2ccc(F)c(F)c2)[C@H](O)CNCc2cccc(OC)c2)cc(N2CCCCS2(=O)=O)c1 [TCMDC-135059] | -18.05 | – |
| O=C(Nc1ccc(C(=O)Oc2ccc(-c3ccccc3)cc2)cc1)N[C@@H](Cc1ccc(O)cc1)C(=O)NC1CCN(Cc2ccc(O)cc2)C1 (some centres unmarked) [TCMDC-135361] | -42.48 | – |
| Cc1ccc(C(C(=O)Nc2ccc(N3CCNCC3)c(Cl)c2)c2ccccc2)cc1 (stereo not drawn) [TCMDC-134292] | 32.74 | – |
| CC1CN(Cc2ccc(C#N)cc2)CCN1c1ccc(NC(=O)c2cccs2)cc1 (stereo not drawn) [TCMDC-134949] | -2.454 | – |
| CC(=O)COc1c(C2CCN(CCCCNC(=O)c3ccc(-c4ccc(C(F)(F)F)cc4)cc3)CC2)ccc2c1CCCC2 [TCMDC-138738] | 105.6 | – |
| O=C(CCCCCc1ccccc1)NC1CCC(CN2CCC(c3c[nH]c4ccccc34)CC2)CC1 (centres unmarked) [TCMDC-139952] | 95.36 | – |
| CN(C)CCOc1ccc2[nH]c(-c3cccc(OCc4ccccc4)c3)nc2c1C#N [TCMDC-133765] | 4.095 | – |
| COc1cc2nc(N3CCN(C(=O)c4ccco4)CC3)nc(NCc3ccccc3)c2cc1OC [TCMDC-132028] | 52.38 | – |
| Nc1nc(N)c2c(ccc3c2ccn3Cc2ccccc2)n1 [TCMDC-141977] | 66.05 | – |
| CC(=O)Nc1ccc(CN2CCc3ccc(NS(=O)(=O)c4ccc(-c5cccc(C(F)(F)F)c5)cc4)cc3CC2)s1 [TCMDC-132328] | 7.357 | – |
| CCOc1ncccc1CN1CCC(N2CCc3cc(NC(=O)c4ccco4)ccc32)C1 (centres unmarked) [TCMDC-135074] | -21.9 | – |
| CCOC(=O)c1cn(CC)c2cc(N3CCCCC3)c(F)cc2c1=O [TCMDC-124156] | 35.74 | – |
| O=C(Nc1ccc(-c2nc3cc4ccccc4cc3[nH]2)cc1)c1cccc(Br)c1 [TCMDC-123806] | -9.366 | – |
| Cc1cc(NC(=O)Nc2ccc3nc(C)oc3c2)c2cc(Cl)ccc2n1 [TCMDC-140076] | 38.43 | – |
| O=C(N[C@@H](Cc1ccccc1)C(=O)NCCN1CCCCC1)c1ccc(O)c(-c2cccc(C(F)(F)F)c2)c1 [TCMDC-140816] | 36.65 | – |
| CCN(CC)CCN(Cc1ccc(-c2ccc(C(F)(F)F)cc2)cc1)C(=O)Cn1c(CCc2ccc(F)c(F)c2F)nc(=O)c2ccc(F)cc21 [TCMDC-141072] | 19.94 | – |
| Cc1cc(F)ccc1[C@H]1CNCCN1C(=O)N(C)[C@@H](C)c1cc(C(F)(F)F)cc(C(F)(F)F)c1 [TCMDC-138495] | 76.86 | – |
| CN1CCC(NCc2cccc(-c3ccc(S(=O)(=O)NCCN4CCCC4)c(F)c3)c2)CC1 [TCMDC-132222] | 88.17 | – |
| CCC(CC)(CCC#N)CN(C[C@@H](O)[C@H](Cc1ccccc1)NC(=O)OC(C)(C)C)S(=O)(=O)c1ccc(OC)cc1 [TCMDC-138270] | 4.425 | – |
| O=C(NC1CCN(c2ccnc3cc(Cl)ccc23)C1)c1ccc(F)cc1 (centres unmarked) [TCMDC-133653] | -3.627 | – |
| COc1ccc2nccc(NC(=O)OC3CCC(NCc4ccc5c(n4)NC(=O)CS5)CC3)c2c1 (stereo not drawn) [TCMDC-141555] | -20.26 | – |
| CCN(CCCN1CCCCC1)c1cc(C)nc(Nc2ccc(C)c(C)c2)n1 [TCMDC-132440] | 22.96 | – |

| Compound | % Inhibition [%] | % Inhibition (% Inhibition) [%] |
| --- | --- | --- |
| O=C(/C=C/c1ccc(F)c(C(F)(F)F)c1)N1CCC(CN2CCC(c3c[nH]c4ccccc34)CC2)CC1 [TCMDC-140384] | -23.83 | – |
| CC(=O)Nc1ccc(CNCCc2ccc(NC(=O)c3cc(Cl)cc(Cl)c3)cc2)cc1 [TCMDC-140678] | 2.681 | – |
| Clc1ccc(OCc2ccccc2)c(Cc2ccc(-c3nc4ccncc4[nH]3)o2)c1 [TCMDC-136651] | 10.18 | – |
| COc1c(Br)cc(Br)cc1-c1ccc(CN2C3CCCC2CCC3)[nH]1 [TCMDC-138965] | -8.76 | – |
| CN1CCC(C(=O)Nc2cccc(-c3ccc(-c4nc5ccccc5[nH]4)cc3)c2)CC1 [TCMDC-132186] | -0.3438 | – |
| COc1cccc(CNC[C@@H](O)[C@H](Cc2ccccc2)NC(=O)c2cc3c4c(c2)c(C(C)C)cn4CCS(=O)(=O)N3C)c1 [TCMDC-135536] | 25 | – |
| Fc1cc(Cl)ccc1Nc1ccnc(Nc2ccc3cn[nH]c3c2)n1 [TCMDC-138575] | 13.66 | – |
| CCCCSc1c(CNCCCCCCNCc2ccc3ccccc3c2SCCCC)ccc2ccccc12 [TCMDC-137825] | 112.9 | – |
| O=C(NCCCCN1CCN(c2cccc(Cl)c2Cl)CC1)c1ccc2c(c1)CCN(C1CCC1)CC2 [TCMDC-136053] | 20.89 | – |
| CCOC(=O)c1c(C)noc1Nc1ccc(OC)cc1 [TCMDC-131521] | -6.953 | – |
| Cc1ccc(N2C(=O)C3C(C2=O)C2(c4ccccc4)C(=O)C3(c3ccccc3)C(c3ccccc3)=C2c2ccccc2)c(C)c1 (centres unmarked) [TCMDC-124184] | 31.21 | – |
| COc1cccc(Nc2c(C(N)=O)cnc3ccc(-c4ccccc4)cc23)c1 [TCMDC-135227] | 39.19 | – |
| Cc1cc(C)c(NC(=O)N[C@H]2CCN(CCCCCNC(=O)/C=C/c3ccc(Cl)c(Cl)c3)C2)c(C)c1 [TCMDC-139513] | 86.25 | – |
| CCc1nnc2sc(-c3cccc(NC(=O)c4ccc(C)c([N+](=O)[O-])c4)c3)nn12 [TCMDC-125124] | -17.45 | – |
| COc1ccc(NC(=O)[C@H](CC(C)C)Nc2cc(C)nc(Nc3ccccc3)n2)cc1 [TCMDC-134738] | -4.957 | – |
| O=C(Cc1ccc(Nc2nccc(Nc3cccc4[nH]ncc34)n2)cc1)Nc1ccc(C(F)(F)F)cc1 [TCMDC-136243] | 0.831 | – |
| COc1cc(C)nc2ccc(NC(=O)Nc3ccccc3[N+](=O)[O-])cc12 [TCMDC-139396] | 3.442 | – |
| Cc1ccc2nc(C)cc(NN=Cc3cccc(F)c3)c2c1 [TCMDC-142066] | 30.79 | – |
| CC(C)N1CCN(C(=O)c2ccc(CNCCCN3CCN(c4cccc(Cl)c4Cl)CC3)s2)CC1 [TCMDC-136520] | 62.19 | – |
| CN1CCCC(CN2CCN(Cc3ccc(-c4ccc(-c5nc6ccccc6[nH]5)cc4)cc3)CC2)C1.O=C(O)C(F)(F)F (centres unmarked) [TCMDC-133903] | 95.28 | – |
| O=C(Nc1ccc(OC2CCN(Cc3ccc(F)cc3)CC2)c(Cl)c1)c1ccc(F)cc1 [TCMDC-133752] | 7.555 | – |
| COc1ccc(NC(=O)/C=C/c2cc(F)cc(C(F)(F)F)c2)cc1OCCN(C(C)C)C(C)C [TCMDC-140669] | -66.83 | – |
| Cc1ccc(O)c(-c2cc(C(=O)Nc3ccc(S(=O)(=O)N4CCCCCC4)cc3)[nH]n2)c1 [TCMDC-125201] | -31.36 | – |
| O=C(Nc1cccnc1)c1cc(-c2cccnc2)nc2ccc(Br)cc12 [TCMDC-125212] | 10.18 | – |
| O=C(c1ccco1)N1CCN(c2nc(-c3ccc(Cl)cc3)nc3ccccc23)CC1 [TCMDC-124753] | 14.1 | – |

| Compound | % Inhibition [%] | % Inhibition (% Inhibition) [%] |
| --- | --- | --- |
| O=C(Nc1cccc(-c2nn3ccccc3c2-c2ccnc(Nc3cccc(F)c3)n2)c1)C1CCCCC1 [TCMDC-135770] | -93.68 | – |
| O=C(Cn1c(CCc2cccc(F)c2F)nc(=O)c2ccccc21)N(CCCN1CCCC1)Cc1ccc(-c2ccc(C(F)(F)F)cc2)cc1 [TCMDC-141055] | 113.5 | – |
| c1ccc(CN2CCC(NCc3ccccc3-c3ccc(CNC4CCCC4)cc3)CC2)cc1 [TCMDC-140473] | 106.4 | – |
| N#Cc1ccc(NC(=O)Nc2ccc3c(c2)CCN(C2CCC2)CC3)cc1 [TCMDC-135861] | 25.77 | – |
| CCN(CC)CCN(Cc1ccc(-c2ccc(C(F)(F)F)cc2)cc1)C(=O)Cn1cc(CCCCc2cccc(F)c2F)c(=O)c2ccccc21 [TCMDC-141340] | 60.46 | – |
| COc1cc(C(C)C)ccc1C1CCN(CCCCNC(=O)c2ccc(NC(=O)c3ccc(Cl)cc3)cc2)CC1 [TCMDC-138403] | 115.5 | – |
| COc1ccc(-c2cnc3ccc(N4CCCC4)nn23)cc1OC.O=CO [TCMDC-134177] | 42.14 | – |
| COc1cc(Nc2nccc(-c3c(-c4cccc(NC(=O)c5c(F)cccc5F)c4)nn4ccccc34)n2)cc(OC)c1OC [TCMDC-135668] | -53.25 | – |
| CC(C)C[C@H](NC(=O)c1cc2ccccc2s1)C(=O)N[C@H]1CCN(Cc2ccc(OC[C@@H]3CCCN3C)c3ccccc23)C1 [TCMDC-140290] | 74.51 | – |
| COCCNCc1ccc(-c2ccc3c(Nc4ccc(F)cc4Cl)ccnc3c2)o1 [TCMDC-138448] | 12.72 | – |
| Cc1cccc2nc(-c3ccc(-c4ccc(CN5CCOCC5)cc4)cc3)[nH]c12.O=C(O)C(F)(F)F [TCMDC-133825] | 20.49 | – |
| O=C(NCCNc1nc(NCCNC(=O)Nc2ccccc2)c2ccc(=O)n(-c3c(F)cccc3F)c2n1)Nc1ccccc1 [TCMDC-136645] | 74.46 | – |
| CS(=O)(=O)Cc1ccc(Nc2ncc(Cl)c(Nc3cccnc3C(N)=O)n2)cc1 [TCMDC-134165] | -4.656 | – |
| CCOc1ccc(-c2nc(NC(=O)COc3ccc(OC)cc3)sc2C)cc1 [TCMDC-124329] | 36.75 | – |
| COc1ccc2nccc(N(C)CC3(O)CCC(NCc4ccc5c(n4)NC(=O)CS5)CC3)c2n1 (centres unmarked) [TCMDC-134496] | 10.91 | – |
| CN(C)Cc1ccc(-c2ccc(NC(=O)c3ccc4c(=O)n(Cc5ccoc5)cnc4c3)cc2)cc1 [TCMDC-132368] | 79.58 | – |
| COc1cc(OC)cc(-c2nn(-c3ccc([N+](=O)[O-])cc3Cl)c(=S)n2Cc2ccco2)c1 [TCMDC-135128] | 93.16 | – |
| Cl.OCCNc1nc(Nc2ccc(Cl)cc2)nc2ccccc12 [TCMDC-125389] | 1.912 | – |
| COC(=O)c1ccc(CC(C)NCC(O)c2cccc(C(F)(F)F)c2)cc1 (centres unmarked) [TCMDC-131435] | – | 22.12 |
| Cc1cc(-c2cc(Cl)ccc2Cl)no1 [TCMDC-131691] | -15.9 | – |
| COc1cc2c(cc1S(=O)(=O)c1ccc(COc3ccc(C(F)(F)F)cc3)cc1)CNCC2 [TCMDC-134479] | -1.894 | – |
| CC[C@H]1CN2CC[C@H]1C[C@H]2[C@H](O)c1cc(-c2cccc(Cl)c2)nc2ccc(OC)cc12 [TCMDC-141215] | 86 | – |
| COc1ccccc1CNC(=O)c1cc(OC)c(OC)cc1NC(=O)c1cccs1 [TCMDC-125022] | 22.04 | – |
| Cc1cccc2nc(-c3ccc(-c4cccc(NC(=O)c5cncn5C)c4)s3)[nH]c12 [TCMDC-137068] | 78.66 | – |
